HPGD block = qHTS Assay for Inhibitors of HPGD (15-Hydroxyprostaglandin Dehydrogenase) | 15-hydroxyprostaglandin dehydrogenase [NAD(+)] (Homo sapiens), P15428 | purified HPGD, NADH fluorescence kinetic, PGE2 substrate | Potency, µM, actives largely listed as inhibitors | actives 4.3% (n = 150,000) | AID 894, 2007
Target sequence (P15428 whole entry, looked up): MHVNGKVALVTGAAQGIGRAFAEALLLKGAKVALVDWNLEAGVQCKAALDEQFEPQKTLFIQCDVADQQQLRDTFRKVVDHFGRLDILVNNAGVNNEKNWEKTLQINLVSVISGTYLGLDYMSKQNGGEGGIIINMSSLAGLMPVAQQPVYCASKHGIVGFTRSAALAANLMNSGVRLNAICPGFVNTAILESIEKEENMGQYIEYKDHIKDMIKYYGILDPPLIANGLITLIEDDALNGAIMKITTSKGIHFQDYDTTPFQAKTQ
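NADH formation kinetics: reaction with 30 uM PGE2 and 1 mM NAD+ (final), 20 nM enzyme, Tris-HCl pH 8 with Tween 20, after 15 min compound preincubation at room temperature. Fluorescence change, last versus first of five reads.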
ALDH1A1 inh = qHTS Assay for Inhibitors of Aldehyde Dehydrogenase 1 (ALDH1A1); Purified ALDH1A1, NADH fluorescence, propionaldehyde substrate; Potency, µM (top dose mostly 75.3 µM), hits mostly inhibitors; actives 7.3% (n = 220,000); Aldehyde dehydrogenase 1A1 (Homo sapiens), P00352
PNC inhibitor = High Content Assay for Compounds that inhibit the Assembly of the Perinucleolar Compartment. PC3M PTB-GFP, PNC prevalence imaging, 16 h; hits give low values. activity change (PNC), negative = inhibition, % at 10 µM. actives 3.1% (n = 140,000);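 active = readout at or below -70, meaning at least 70% loss of cells showing the perinucleolar compartment, a nuclear body marking cancer cells; inconclusive = readout between -30 and a set limit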
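Read-out is percentage of cells bearing a perinucleolar compartment, from automated 20x imaging of fixed, Hoechst-stained PC3M PTB-GFP cells. Cells were seeded 4 h, then exposed 16 h to compound (23 nl of library stock) in duplicate plates.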
Each line names hits and unclear results; the compound was inactive in the other large screens. Compounds with a hit are over-represented: about 11% of the library has one in this group of screens. Unless noted, calls follow the shape of the dose curve; as a rule, active = well fitted inhibition curve with a large enough effect (not every such curve was filed as active); inconclusive = small, poorly fitted or top-dose-only effect, or another doubt; inactive = no such curve, though single readings can be large or run the other way.

COc1cc(NC(=O)Nc2ccc3c(c2)OCO3)cc(OC)c1OC	none (no result: HPGD block, PNC inhibitor)
CN(C)S(=O)(=O)c1cccc(-n2sc3ccccc3c2=O)c1	ALDH1A1 inh 0.224µM (no result: HPGD block, PNC inhibitor)
NNC(=S)Nc1ccc(Cl)cc1	none (no result: HPGD block, PNC inhibitor)
CC(=O)[C@H]1[C@H](c2cccc(Cl)c2)C(C#N)(C#N)[C@@H]2c3ccccc3C=CN21	HPGD block inconclusive, ALDH1A1 inh inconclusive
COc1ccc(N2C(=O)C3C(C2=O)C2C=CC3C23CC3)c([N+](=O)[O-])c1 (stereo not drawn)	none (no result: HPGD block, PNC inhibitor)
Cc1ccc(/C=c2\sc3nc(-c4ccccc4Br)nn3c2=O)o1	HPGD block 20µM, ALDH1A1 inh 13µM, PNC inhibitor inconclusive
Cc1noc(C)c1C(=O)N1CCC[C@@]2(CCN(C(=O)Nc3ccccc3)C2)C1	none (no result: PNC inhibitor)
C(=N\n1cnnc1)/c1cccc(Oc2ccccc2)c1	none
Cc1cc(C)cc(NC(=O)CSc2nc3c(c(=O)[nH]2)CN(Cc2ccc(F)cc2)CC3)c1	HPGD block inconclusive
COC(=O)c1cccc(C23CC4(C2)[C@H](CN(Cc2cccnc2)[C@@H]4c2ccccc2)C3c2ccccc2)c1 (stereo partly drawn)	none (no result: PNC inhibitor)
Clc1ncc(CN2CCN(c3ccccc3)CC2)s1	none (no result: HPGD block, PNC inhibitor)
CCCCN(C(=O)Nc1ccc(Cl)cc1)C1CCN(C(C)=O)CC1	ALDH1A1 inh inconclusive, PNC inhibitor -95
O=C(O)Cc1cc(I)c(Oc2cc(I)c(O)c(I)c2)c(I)c1	none (no result: PNC inhibitor)
Cc1ccc(OCCC(=O)OCC(=O)N2c3ccccc3CC2C)cc1 (stereo not drawn)	none
COc1ccc(CNC(=O)CN(Cc2ccc(OC)cc2)C(=O)c2csnn2)cc1	ALDH1A1 inh 2.2µM (no result: HPGD block, PNC inhibitor)
COc1cc(NC(=O)C2CC2)c(OC)cc1NC(=O)CCC(=O)NC1CCN(Cc2ccccc2)CC1	none (no result: HPGD block, PNC inhibitor)
O=[N+]([O-])c1ccccc1/C=N/Nc1nnc(-c2ccccc2)c(-c2ccccc2)n1	ALDH1A1 inh 0.28µM
Cc1nc(CCNC(=O)Cc2ccc(F)cc2)cs1	none
Cc1cc(NC(=O)COn2nnc3ccc(Cl)cc32)no1	none
COc1ccccc1OCc1ccc(C(=O)n2nc(C)c(Cl)c2C)o1	none
O=C(CN1C(=O)COc2ccccc21)N1CCc2ccccc2C1	PNC inhibitor inconclusive
Cc1ccc(Cn2c3ccccc3c3cn[nH]c(=O)c32)cc1	ALDH1A1 inh inconclusive, PNC inhibitor -108
O=C(COC(=O)CN1C(=O)C2CCCCC2C1=O)NC1CCS(=O)(=O)C1 (stereo not drawn)	none
CC1(C)Cc2c(sc3nn[nH]c(=O)c23)CO1	HPGD block inconclusive, ALDH1A1 inh inconclusive, PNC inhibitor -85
Cc1c(N=Nc2c(-c3ccc([N+](=O)[O-])cc3)[nH]n(C(N)=S)c2=O)cccc1[N+](=O)[O-]	ALDH1A1 inh 22µM (no result: HPGD block, PNC inhibitor)
O=C(CSc1oc(-c2ccc(F)cc2)nc1S(=O)(=O)c1ccc(F)cc1)NCC1CCCO1 (stereo not drawn)	none
CC1(C)S[C@@H]2[C@H](NC(=O)COc3ccccc3)C(=O)N2[C@H]1C(=O)O (tested in a mixture with another compound)	none (no result: PNC inhibitor)
Clc1cccc(-c2ccc(/C=N/n3cnnc3)o2)c1Cl	HPGD block inconclusive, PNC inhibitor -100
N#CC(=NCCO)C1=C(O)c2ccccc2C1=O	none (no result: PNC inhibitor)
O=C(CCl)N(c1ccccc1)c1ccccc1	ALDH1A1 inh 0.0447µM (no result: HPGD block, PNC inhibitor)
COCC(=O)N(CCc1ccc(OC)c(OC)c1)Cc1cc2cc(C)ccc2nc1Cl	none (no result: HPGD block, PNC inhibitor)
CCn1c2ccccc2c2cc(CN3CCN(S(=O)(=O)Cc4ccccc4)CC3)ccc21	HPGD block inconclusive, ALDH1A1 inh inconclusive
CCOC(=O)/C=c1\s/c(=C\c2ccc3cc(OC)ccc3c2)c(=O)n1CC(=O)NCc1ccc2c(c1)OCO2	none (no result: HPGD block, PNC inhibitor)
COc1ccc(C2CC(=O)N3CN(c4ccc(C)c(Cl)c4)CSC3=C2C#N)cc1OC (stereo not drawn)	HPGD block inconclusive, ALDH1A1 inh 7.9µM
COc1ccccc1Nc1ncccc1C(=O)O	PNC inhibitor -100
CCOC(=O)CCCCC(=O)c1[nH]c(=O)[nH]c1CSc1nnc2c3ccccc3n(C(C)C)c2n1	HPGD block inconclusive, ALDH1A1 inh 12.6µM
CCOC(=O)c1c(NC(=O)CN(C)C)sc(C(=O)N(CC)CC)c1C	ALDH1A1 inh inconclusive
O=C(CSc1ncccn1)NCc1ccc(F)cc1	none
O=C1c2cccnc2C(=O)N1Cc1ccc(F)cc1	PNC inhibitor inconclusive
Cc1ccc(SCC(=O)Nc2cccc(NC(=O)c3ccco3)c2)cc1	none
O=C(ON=C1CCN(c2ccc([N+](=O)[O-])cc2)CC1)c1ccccc1	ALDH1A1 inh inconclusive

Bioassay records from PubChem BioAssay.
